# Bioassay records from PubChem BioAssay.
# miR-21 reporter: qHTS Assay for Modulators of miRNAs and/orActivators of miR-21. HeLa miR-21 FLuc reporter, luciferase, 48 h. Potency, µM (titrated, usually from 38.3 µM), hits mostly activators. 340,000 tested, under 10 active. AID 2288, 2010;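 further: miR-21 action dims this reporter so a rising signal means less miR-21 action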
#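 Using DMEM plus 10% FBS, HeLa miR-21-FLuc cells are incubated with test compounds (final up to about 40uM) for 48 hours; firefly luciferase signal is then imaged following reagent-mediated lysis.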
# Nrf2 ARE act: qHTS of Nrf2 Activators; AREc32 ARE-luciferase reporter (MCF7-derived line), luminescence, 24 h; Potency, µM (highest dose often 46.1 µM), usual class: activators; 410,000 tested, 0.31% active; AID 624171, 2012; further: nearly all actives have a fitted effect of over 65% in size
#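 ARE activation measured as luciferase luminescence (Steady-Glo, 30 min RT) in AREc32_Fluc cells after 24 hr compound exposure at 37 deg C, 5% CO2; cells seeded overnight at 1000/well in OPTI-MEM, 5% FBS.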
# Mito fusion yeast: qHTS Assay for Small Molecule Inhibitors of Mitochondrial Division or Activators of Mitochondrial Fusion; S. cerevisiae fusion-defective mutant growth rescue, CellTiterGlo 48 h; Potency, µM (titrated, usually from 46.1 µM), most hits filed as activators; 320,000 tested, 0.23% active; further: nearly all actives have a fitted effect of over 45% in size
#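 Temperature-sensitive fusion-defective S. cerevisiae (e.g. fzo1-1, mgm1-5) were grown with compound in YPEG medium (3% ethanol, 3% glycerol) for 48 hours at 37C. Growth rescue was measured as viability by CellTiterGlo luminescence after 10 minutes at ambient.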
# Nrf2 block: Nrf2 qHTS screen for inhibitors. A549 ARE-Fluc reporter, luciferase luminescence, 18-24 h. 360,000 tested, 2.1% active. Potency, µM (titrated, usually from 46 µM), hits mostly inhibitors; further: nearly all actives have a fitted effect of over 60% in size
#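 Two sequential reads on A549 ARE_Fluc cells exposed to compound for 18-24 h: a CellTiter-Fluor fluorescence read for viability, then a luciferase luminescence read for Nrf2/ARE activity.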
# A549 tox: Nrf2 qHTS screen for inhibitors: counterscreen for cytotoxicity | 390,000 tested, 0.16% active | AID 504648, 2011 | Potency, µM (doses to about 46 µM), actives largely listed as inhibitors | A549 ARE-Fluc cells, CellTiter-Fluor viability, 18-24 h
#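 A549 ARE_Fluc cells in 5% FBS OPTI-MEM were exposed to compounds in concentration-response for 18-24 h at 37 deg C. Viability was read by CellTiter-Fluor fluorescence (Ex 405/Em 525) after 30 min, before the luciferase read.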
# Numbers stand for hits; 0 = inactive; ? = inconclusive; - = no result shown; ! = a repeat was not active; [ ] = dose if it differs, or a comment. An excerpt weighted towards active compounds, which were near 2.3% of everything screened. The call rests on the fitted dose curve; in most records, active means well fitted curve in the direction sought with a large enough effect; inconclusive means small, poorly fitted or top-dose-only effect, or another doubt; inactive means no such curve, though single readings can be large; an effect the other way counts as inactive or inconclusive.
SMILES,miR-21 reporter,Nrf2 ARE act,Mito fusion yeast,Nrf2 block,A549 tox
O=[N+]([O-])c1ccc(O)c(/C=N/Nc2ccc(Cl)nn2)c1,0,0,0,3.7µM,?
COc1ccc(S(=O)(=O)Nc2ccccc2-c2nnn(CC(=O)Nc3ccccc3OC)n2)cc1,0,0,0,?,?
Cc1ccc(C(=O)c2ccc([N+](=O)[O-])cc2)cc1,0,0,0,0,0
CCN1C(=O)S/C(=C/c2ccc(Sc3nc4ccccc4[nH]3)o2)C1=O,0,0,?,21µM,0
COc1ccccc1N(CC(=O)NC1CC2CCC1C2)S(=O)(=O)c1ccc(C)cc1 (stereo not drawn),0,0,0,18µM,0
CCN(CC)S(=O)(=O)c1ccc(NC(=O)CCc2c(C)nc3cc(-c4ccc(Cl)cc4)nn3c2C)cc1,?,0,-,?,0
COc1ccc2[nH]c3c(N4CCC(O)(c5cccc(C(F)(F)F)c5)CC4)ncnc3c2c1,?,0,0,23µM,?
COc1ccc(N(C(=O)c2ccncc2)S(=O)(=O)c2ccc3c4c(cccc24)C(=O)N3C)cc1,0,0,0,?,0
Cc1ccc(CNC(=O)c2cc3sc(Cl)cc3n2C)cc1,0,0,-,?,0
Cc1csc2c(N3CCN(C(=O)NC(C)(C)C)CC3)ncnc12,0,0,0,18µM,0
O=C(C1=C[C@@H](c2csc3ccccc23)C[C@@H](OCc2ccc(CO)cc2)O1)N1CCN(Cc2ccc3c(c2)OCO3)CC1,?,0,0,?,0
CCCCCCCCCCCCCCCC(=O)NCCO,-,0,4.1µM!,0,0
CCOc1ccc(-c2cn3c(n2)sc2cc(C(=O)N4CCCC(C)C4)ccc23)cc1 (stereo not drawn),0,0,-,0,0
CC(=O)Nc1ccc(Sc2ccc([N+](=O)[O-])o2)cc1,-,?,-,0,0
Cc1cc2c(cc1S(=O)(=O)N(C)CC(=O)Nc1ccc(C#N)cc1)OCC(=O)N2,0,0,-,-,?
O=C(C[C@H]1C[C@H](C(=O)N2CCOCC2)[C@@]2(CCC3CCCC3)c3[nH]c4ccc(Cl)cc4c3CCN2C1=O)NCC12CC3CC(CC(C3)C1)C2,-,0,-,?,0
COc1ccc(NC(=O)Cn2nnc(-c3ccccc3NS(=O)(=O)c3ccccc3)n2)cc1,0,0,0,21µM,0
Cc1ccc(-c2cc(C(F)(F)F)n3ncc(-c4ccc(Cl)cc4)c3n2)cc1,0,0,-,0,0
COc1ccccc1NC(=O)CCn1nc(-c2ccccc2)c2ccccc2c1=O,0,0,-,23µM,?
COc1ccc(OC)c(-n2c3c(cc(-c4nc(-c5ccc(Cl)cc5)cs4)c2=O)C(=O)CC(C)(C)C3)c1,0,0,-,0,0
COc1ccccc1CNC(=O)c1ccc2ccccc2n1,0,0,0,0,0
COc1ccc(CCNC(=O)CCNC(=O)c2ccc(Br)cc2)cc1OC,0,0,0,0,0
Cc1cccc(C)c1NC(=O)N1CCN(c2nc3ccccc3s2)CC1,0,0,0,4.6µM,0
CCOc1ccc2[nH]c3c(N4CCc5ccccc5C4)ncnc3c2c1,?,0,0,?,0
CCOC(=O)c1ccc(NC(=O)CCCn2c(=O)c3cccn3c3cccnc32)cc1,0,0,-,?,0
SMILES,miR-21 reporter,Nrf2 ARE act,Mito fusion yeast,Nrf2 block,A549 tox
CN(CC(=O)Nc1ccc(Cl)c(C(F)(F)F)c1)C(=O)C1CCN(C(=O)c2ccc(Cl)cc2)CC1,-,0,-,23µM,?
O=C(Nc1ccc(Cl)cc1)C1CCN(C(=O)NC2CCCCC2)CC1,0,0,0,0,0
COc1ccccc1-c1nn2c(-c3cc(-c4ccccc4)n[nH]3)nnc2s1,-,-,-,0,0
CCOC(=O)c1c(-c2cccs2)csc1NC(=O)CN1CCOCC1,0,0,0,0,0
CC(C)Cn1c(N)c(C(=O)COC(=O)c2ccc3c(c2)OCCO3)c(=O)n(C)c1=O,0,0,0,10µM,0
Cc1csc2c(N3CCN(C(=O)Nc4ccc(Cl)c(Cl)c4)CC3)ncnc12,0,0,0,21µM,0
Brc1ccc(-c2csc(/N=C/N3CCCC3)n2)cc1,0,0,0,12µM,0
Cc1ccc(C)c(N2CCN(C(=O)c3c4c(nc5ccccc35)C(=O)N(C3CCCCC3)C4)CC2)c1,0,0,-,?,0
CCN(CC)CCCNC(=O)c1nn(C)c2c1CS(=O)(=O)c1ccccc1-2,0,0,-,18µM,0
CN(C)c1ccc(CNC(=O)c2ccc3c(c2)N(C)C(=O)C2CCCCN32)cc1 (stereo not drawn),0,?,-,-,0
COc1ccc(CCNC(=S)NC(=O)c2ccc(Br)cc2)cc1OC,0,0,0,15µM,0
COc1ccc(NC(=O)/C(Cl)=C(/Cl)S(=O)Cc2ccc(Cl)cc2)cn1 (stereo not drawn),?,0[9.22 µM],0,?,21µM
CCN1CCN(Cc2ccc(NC(=O)c3ccc(C)c(NC(=O)c4ccno4)c3)cc2C(F)(F)F)CC1,0,0,0,0,0
O=C1c2cccc3c([N+](=O)[O-])ccc(c23)C(=O)N1c1ccccn1,?,0,0,?,0
CCOC(=O)c1c(-c2ccc(C)cc2)csc1NC(=O)CCN1CCOCC1,0,0,13µM,0,0
Cc1ccc(Cn2c(SCc3ccc(C(=O)NC4CCCCC4)cc3)nc3ccncc32)cc1,0,0,-,21µM,0
COCCCN1C(=O)c2[nH]nc(-c3ccccc3O)c2C1c1ccc(OCc2ccccc2)cc1 (stereo not drawn),?,0,-,26µM,?
COc1ccc(OC)c(C(=O)COC(=O)c2ccccc2O)c1,0,13µM,0,0,0
O=C(Nc1ccccc1N1CCOCC1)c1cc(-c2ccco2)nc2ccccc12,0,0,0,18µM,0
COc1ccc(Cn2c(SCc3ccc(C(=O)NC4CCCC4)cc3)nc3ccncc32)cc1,0,0,-,16µM,0
CCCCC(=O)Nc1ccc(C)c(S(=O)(=O)N2CCCCCC2)c1,-,0,0,16µM,?
COc1ccc(/C=N/NC(=O)c2ccc(N(C)S(=O)(=O)c3ccccc3)cc2)c(OC)c1,0,0,0,0,0
Cc1ccc(NS(=O)(=O)c2ccc3c(c2)CCN(C(=O)C(F)(F)F)C3)cc1C,-,-,-,?,0
Cc1ccc(NC(=O)C2CCCN(S(=O)(=O)c3ccc4c(c3)CCCC(=O)N4)C2)cc1Cl (stereo not drawn),0,0,-,?,0
O=C1c2cccc3c([N+](=O)[O-])ccc(c23)C(=O)N1O,0,13µM,0,?,0
O=C(Nc1ccccc1N1CCOCC1)c1ccccc1NS(=O)(=O)c1ccc(F)cc1,0,0,0,0,0
N/C(=N\OC(=O)c1ccc(Cl)cc1Cl)c1ccncc1,0,0,0,?,0
O=C(C1=C[C@@H](c2csc3ccccc23)C[C@@H](OCc2ccc(CO)cc2)O1)N1CCN(Cc2ccccc2)CC1,0,0,0,16µM,0
